Test results published in PubChem BioAssay (NCATS).
Values joined by “and” are separate entries in the source; they are usually repeats but may differ in a detail not shown here. Equal entries are not always repeated. Records with an inconclusive call do not appear. Active and inactive are the calls of the source. Calls come from the whole dose curve; as a rule, active = well fitted inhibition curve with a large enough effect; inconclusive = small, poorly fitted or top-dose-only effect; inactive = flat fitted curve, though single readings scatter.

Key:
SC27B = test: qHTS profiling for inhibitors of Plasmodium falciparum proliferation (AID 504749);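 note: 0% = DMSO vehicle and full inhibition = artemisinin control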; settings: P. falciparum in erythrocytes, SYBR Green DNA, 72 h; series mostly up to 28.7 µM
Procedure, shortened: (§1)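 P. falciparum-infected erythrocytes (0.3% parasitemia, 2.5% hematocrit final) were exposed to compounds for 72 h at 37 C in 5% CO2, then lysed with SYBR Green buffer overnight at room temperature; parasite DNA fluorescence was normalized to artemisinin and DMSO controls.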

TAB109 = test: as above; settings: P. falciparum in erythrocytes, SYBR Green DNA, 72 h; series mostly up to 28.7 µM
Procedure, shortened: as §1

TAB113 = test: as above; settings: P. falciparum in erythrocytes, SYBR Green DNA, 72 h; series mostly up to 28.7 µM
Procedure, shortened: as §1

TAB165 = test: as above; settings: P. falciparum in erythrocytes, SYBR Green DNA, 72 h; series mostly up to 28.7 µM
Procedure, shortened: as §1

W2 = test: as above; settings: P. falciparum in erythrocytes, SYBR Green DNA, 72 h; series mostly up to 28.7 µM
Procedure, shortened: as §1

CRL-7250 [1] = test: Cytotoxic Profiling of Annotated Libraries Using Quantitative High-Throughput Screening (AID 1296008); settings: Five cell lines viability, CellTiter-Glo ATP luminescence, 48-72 h; max response: active compounds read low; for max response: % is set by controls: 0 for no effect and ±100 for the full control effect
Procedure, shortened: (§2)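 Compounds were pin-transferred onto cells and incubated 48 or 72 hr at 37 degree Celsius, 95% humidity. CellTiter-Glo was added, plates sat 10 min at room temperature, then ATP-coupled luminescence was imaged as the viability read-out.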

HEK293 = test: as above; settings: Five cell lines viability, CellTiter-Glo ATP luminescence, 48-72 h; max response: active compounds read low
Procedure, shortened: as §2

HaCat [2] = test: as above; settings: Five cell lines viability, CellTiter-Glo ATP luminescence, 48-72 h; max response: active compounds read low
Procedure, shortened: as §2

KB-3-1 = test: as above; settings: Five cell lines viability, CellTiter-Glo ATP luminescence, 48-72 h; max response: active compounds read low
Procedure, shortened: as §2

NIH3T3 [3] = test: as above; settings: Five cell lines viability, CellTiter-Glo ATP luminescence, 48-72 h; max response: active compounds read low
Procedure, shortened: as §2

HEK293T = test: qHTS assay to identify novel small-molecules to repurpose for Merkel cell carcinoma treatment (AID 1296009); settings: MCC and control cell lines, CellTiter-Glo viability, 72 h; at 44.8 µM (top of the series)
Procedure, shortened: (§3)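 Cells exposed to NPC (8-point) and MIPE (11-point) compound dilutions for 72 hr at 37 degree celsius; viability read by CellTiter-Glo luminescence, normalized to no-cell and DMSO in-plate controls.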

MCC-13 = test: as above; settings: MCC and control cell lines, CellTiter-Glo viability, 72 h; series mostly up to 46 µM
Procedure, shortened: as §3

MCC-26 = test: as above; settings: MCC and control cell lines, CellTiter-Glo viability, 72 h; series mostly up to 46 µM
Procedure, shortened: as §3

MKL-1 = test: as above; settings: MCC and control cell lines, CellTiter-Glo viability, 72 h; series mostly up to 46 µM
Procedure, shortened: as §3

MKL-2 = test: as above; settings: MCC and control cell lines, CellTiter-Glo viability, 72 h; series mostly up to 46 µM
Procedure, shortened: as §3

UISO = test: as above; settings: MCC and control cell lines, CellTiter-Glo viability, 72 h; series mostly up to 46 µM
Procedure, shortened: as §3

WaGa = test: as above; settings: MCC and control cell lines, CellTiter-Glo viability, 72 h; series mostly up to 46 µM
Procedure, shortened: as §3

CRL-7250 [4] = test: as above; settings: MCC and control cell lines, CellTiter-Glo viability, 72 h; at 44.8 µM (top of the series) unless noted
Procedure, shortened: as §3

HACAT [5] = test: as above; settings: MCC and control cell lines, CellTiter-Glo viability, 72 h; at 44.8 µM (top of the series) unless noted
Procedure, shortened: as §3

NIH3T3 [6] = test: as above; settings: MCC and control cell lines, CellTiter-Glo viability, 72 h; at 44.8 µM (top of the series) unless noted
Procedure, shortened: as §3
Note: nearly all actives have a fitted effect of over 60% in size.

COc1ccc(C(=O)N2CCCC2=O)cc1
inactive: Potency (SC27B) | Potency (TAB109) | Potency (TAB113) | Potency (TAB165) | Potency (W2) | max response (CRL-7250 [1]) -4.75% and 1.19% | outcome (HEK293) | max response (HaCat [2]) -10.2% and -4.53% | max response (KB-3-1) -8.06% | max response (NIH3T3 [3]) -15.7% and -0.26% | outcome (HEK293T) | Potency (MCC-13) | Potency (MCC-26) | Potency (MKL-1) | Potency (MKL-2) | Potency (UISO) | Potency (WaGa)

C[N+]1(C)[C@@H]2CC[C@H]1CC(OC(=O)C(CO)c1ccccc1)C2 (stereo partly specified)
inactive: outcome (CRL-7250 [1]) | outcome (HEK293) | max response (HaCat [2]) -1.21% | max response (KB-3-1) -14.7% and 4.2% | max response (NIH3T3 [3]) -5.19% | outcome (CRL-7250 [4]) | outcome (HEK293T) | Potency (MCC-13) | Potency (MCC-26) | Potency (MKL-1) | Potency (MKL-2) | Potency (UISO) | Potency (WaGa)

CNC(=O)NC(O)C(Cl)(Cl)Cl (stereo unspecified)
inactive: Potency (SC27B) | Potency (TAB109) | Potency (TAB113) | Potency (TAB165) | Potency (W2) | max response (CRL-7250 [1]) 2.85% | max response (HEK293) 2.62% | outcome (HaCat [2]) | max response (KB-3-1) 2.2% | max response (NIH3T3 [3]) -0.697% | outcome (HACAT [5]) | Potency (MCC-13) | Potency (MCC-26) | Potency (MKL-1) | Potency (MKL-2) | Potency (UISO) | Potency (WaGa)

NC(=O)CN1CCCC1=O
inactive: Potency (SC27B) | Potency (TAB109) | Potency (TAB113) | Potency (TAB165) | Potency (W2) | outcome (CRL-7250 [1]) | outcome (HEK293) | outcome (HaCat [2]) | max response (KB-3-1) 4.93% | max response (NIH3T3 [3]) -0.768% | outcome (CRL-7250 [4]) | outcome (HACAT [5]) | outcome (HEK293T) | Potency (MCC-13) | Potency (MCC-26) | Potency (MKL-1) | Potency (MKL-2) | Potency (UISO) | Potency (WaGa)

CC(Cc1ccc2c(c1)OCO2)NO (stereo unspecified)
inactive: max response (CRL-7250 [1]) -0.759% | max response (HEK293) -1.22% | max response (HaCat [2]) -1.01% | max response (KB-3-1) -9.46% | max response (NIH3T3 [3]) 3.02% | Potency (MCC-13) | Potency (MCC-26) | Potency (MKL-1) | Potency (MKL-2) | Potency (UISO) | Potency (WaGa)

CCOP(=S)(OCC)O/N=C(\C#N)c1ccccc1
inactive: max response (CRL-7250 [1]) -6.28% | outcome (HEK293) | outcome (HaCat [2]) | max response (KB-3-1) -0.0569% | outcome (NIH3T3 [3]) | outcome (HACAT [5]) | outcome (HEK293T) | Potency (MCC-13) | Potency (MCC-26) | Potency (MKL-1) | Potency (MKL-2) | outcome (NIH3T3 [6]) | Potency (UISO) | Potency (WaGa)
